Compound activity (PubChem BioAssay)
The list is not random: actives were taken first. Their share in the collection is about 12%.
HP1b chromo inh – HTS for Inhibitors of HP1-beta Chromodomain Interactions with Methylated Histone Tails; Potency, µM (doses to about 114 µM), inactives show top-dose activity change, negative = inhibition, hits mostly inhibitors; AlphaScreen HP1-beta / biotin-H3K9me3 peptide binding; AID 540317, 2011; Chromobox protein homolog 1 (Homo sapiens), P83916; hit rate 0.56% among 390,000; note: nearly all actives have a fitted effect of over 70% in size
Target sequence (P83916 whole entry, looked up): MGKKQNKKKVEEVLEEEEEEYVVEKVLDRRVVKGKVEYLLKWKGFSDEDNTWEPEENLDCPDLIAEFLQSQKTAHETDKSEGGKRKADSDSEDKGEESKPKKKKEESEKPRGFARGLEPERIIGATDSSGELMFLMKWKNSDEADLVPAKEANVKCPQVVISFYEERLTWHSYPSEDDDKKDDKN
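Compound inhibition of the preformed complex between 50 nM HP1-beta and 50 nM biotinylated H3K9me3 peptide was read by AlphaScreen. Buffer was PBS pH 7.4 with 0.01% Tween-20. Incubations ran 30 min at room temperature, with 10 ug/mL donor/acceptor beads.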
L3MBTL1 block – qHTS Assay for the Inhibitors of L3MBTL1. Lethal(3)malignant brain tumor-like protein 1 (Homo sapiens), Q9Y468. AlphaScreen L3MBTL1–H3K9me1 peptide binding. Potency, µM (highest dose often 57.1 µM), without a hit: at the highest dose activity, negative = inhibition, usual class: inhibitors. hit rate 0.66% among 230,000; note: % is set by controls: 0 for no effect and ±100 for the full control effect; nearly all actives have a fitted effect of over 60% in size
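AlphaScreen assay: L3MBTL1 (50 nM final) was preincubated 30 min at room temperature with biotinylated H3(1-15)K9me1 peptide (75 nM final), then 30 min with library compounds; streptavidin donor and nickel chelate acceptor beads (10 ug/mL final) added, 30 min dark.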
JMJD2A Tudor inh – qHTS Assay for Inhibitors of JMJD2A-Tudor Domain; Lysine-specific demethylase 4A (Homo sapiens), O75164; AlphaScreen JMJD2A-Tudor / H3K4me3 peptide binding; Potency, µM (titrated, usually from 114 µM), inactives show top-dose activity change, negative = inhibition, hits mostly inhibitors; hit rate 4.4% among 390,000; AID 504339, 2011; note: % is set by controls: 0 for no effect and ±100 for the full control effect; nearly all actives have a fitted effect of over 50% in size
Sfp inh – qHTS Assay for Inhibitors of Bacillus subtilis Sfp phosphopantetheinyl transferase (PPTase); 4'-phosphopantetheinyl transferase ffp (Bacillus subtilis), Q9F4F7; Biochemical Sfp PPTase activity, qHTS; Potency, µM, inactives show largest response in the series, negative = inhibition, actives largely listed as inhibitors; hit rate 3.5% among 310,000; AID 1490, 2009;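 note: the enzyme is Sfp with the accession as filed and its product quenches rhodamine fluorescence; 0% = enzyme reaction without inhibitor and -100% = no enzyme wells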
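With Hepes-Na pH 7.6 buffer containing 10 mM MgCl2, Sfp (15 nM) modified BHQ-2-YbbR (12.5 uM) using rhodamine-CoA (5 uM). Two reads 30 minutes apart at 525/598 nm yielded each well's rate.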
G9a inh – qHTS Assay for Inhibitors of Histone Lysine Methyltransferase G9a; Histone-lysine N-methyltransferase EHMT2 (Homo sapiens), Q96KQ7; G9a H3K9 monomethylation, AlphaScreen, 2 h; Potency, µM (series often up to 102 µM), for inactives: at the top dose activity, negative = inhibition, most hits filed as inhibitors; hit rate 8.8% among 350,000; AID 504332, 2011; note: % is set by controls: 0 for no effect and ±100 for the full control effect; nearly all actives have a fitted effect of over 75% in size
Target sequence (Q96KQ7 913-1193 limits assumed): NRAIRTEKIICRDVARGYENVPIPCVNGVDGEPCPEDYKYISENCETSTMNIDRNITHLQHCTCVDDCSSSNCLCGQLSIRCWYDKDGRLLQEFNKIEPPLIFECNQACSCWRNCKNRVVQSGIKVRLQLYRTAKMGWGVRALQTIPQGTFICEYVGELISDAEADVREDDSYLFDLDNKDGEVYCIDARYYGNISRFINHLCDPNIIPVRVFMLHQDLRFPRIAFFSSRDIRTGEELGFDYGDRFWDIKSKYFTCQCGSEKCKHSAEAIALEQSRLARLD
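Step 1: enzyme (final 20 nM) with compound, 15 min RT. Step 2: substrate peptide 500 nM and SAM 20 uM, 2 h RT. Step 3: anti-H3K9me1 antibody and AlphaScreen beads, 10 min, then plate read.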
BAZ2B inh – qHTS Assay for Inhibitors of BAZ2B | AID 504333, 2011 | Potency, µM (highest dose often 114 µM), without a hit: at the top dose activity change, negative = inhibition, most hits filed as inhibitors | Bromodomain adjacent to zinc finger domain protein 2B (Homo sapiens), Q9UIF8 | hit rate 4.4% among 360,000 | AlphaScreen BAZ2B-H3K14Ac peptide displacement; note: % is set by controls: 0 for no effect and ±100 for the full control effect; nearly all actives have a fitted effect of over 60% in size
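AlphaScreen displacement of biotin-H3(5-23)K14Ac peptide (50 nM final) from BAZ2B (50 nM final) in PBS pH 7.4, 0.01% Tween-20; complex preformed 30 min RT, then compounds (top 110 uM) 30 min RT, beads 20 min dark.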
The depositor's hits bear a star; ? = inconclusive; / = no result given; [ ] = remark or other dose. Calls come from the whole dose curve; as a rule, active = well fitted curve in the direction sought with a large enough effect; inconclusive = small, poorly fitted or top-dose-only effect, or another doubt; inactive = no such curve, though single readings can be large; an effect the other way counts as inactive or inconclusive. Potency is the fitted concentration of half-maximal effect.

SMILES	HP1b chromo inh	L3MBTL1 block	JMJD2A Tudor inh	Sfp inh	G9a inh	BAZ2B inh
COc1ccc2[nH]cc(CCNC(=O)c3cnn(-c4ccc(C)cc4)c3C3CCN(C(=O)OC(C)(C)C)CC3)c2c1	5%	/	?	/	-33%[59 µM]	-21%[57.1 µM]
Cc1nnc(NC(=O)c2ccc3c(c2)NC(=O)CS3)s1	13%	7%	-16%	/	-3%[12.7 µM]	-6%
Cc1ccccc1C1c2[nH]c3ccccc3c2CCN1CCCn1cccn1 (stereo unspecified)	-17%	?	?	-17%	?	?
COc1ccccc1NS(=O)(=O)c1ccc(C)c(C(=O)N2CCN(c3ccc(O)cc3)CC2)c1	-34%	-1%	28µM*	/	/	/
c1ccc(-c2csc(NC3CCCCC3)n2)cc1	-12%	/	-23%	-8%	50µM*	-30%
c1ccc(Oc2cccc(CN3CCCCC3)c2)cc1	10%	/	-12%	-3%	-10%	?
COc1ccc(CC2C(=O)NC(C)C(=O)N(C)C3Cc4ccc(cc4)Oc4cc(ccc4O)CC(C(=O)NC(C)C(=O)NC(C)C(=O)N2C)N(C)C3=O)cc1 (stereo unspecified)	15%	/	-17%	/	/	/
CC(C)(C#CC(O)(c1ccccc1)c1ccccc1)N1CCCC1	5%	1%	-26%	6%	-4%	2%
CCOc1cc(/C=N\Nc2nc(-c3ccc(C)cc3)c(NC(C)=O)s2)ccc1O	?	-10%	28µM*	-11%	32µM*	-38%
CN(C)c1cc2c3ccccc3n(C)c2cc1N	45µM*	/	32µM*	/	/	/
COc1cc(CNS(=O)(=O)c2ccc3c(c2)CC(C)N3C(C)=O)cc(OC)c1OC (stereo unspecified)	54%	/	2%	13%	-5%[59 µM]	-17%
O=C(CNCCc1ccccc1)N1CCc2ccccc2C1	?	1%	3.2µM*	2%	22µM*	50µM*
O=C(Nc1cc(S(=O)(=O)N2CCOCC2)ccc1O)c1ccco1	-22%	-1%	-3%	56µM*	42%[0.501 µM]	-27%
c1ccc(-c2nn[nH]n2)c(Nc2cccc3c2CCCC3)c1	/	/	/	7%	/	/
CSc1cccc(N2CC(C(=O)Nc3cccc(S(=O)(=O)N4CCCC4)c3)CC2=O)c1 (stereo unspecified)	-11%	-9%	?	/	11µM*	?
Cc1ccccc1N1C(S)=C(C#N)C(=O)NC12CCCCC2	24%	-3%	-21%	14µM*	35µM*	4%
CCN(CC)c1ccc(/C=C2/C(=O)ON=C2C)cc1	?	-17%	45µM*	-16%	45µM*	40µM*
CCOC(=O)c1cnc(-n2nc(C)cc2C)[nH]c1=O	36%	5%	-18%[11.4 µM]	50µM*	-4%	40µM*
CCOC(=O)c1sc2nccc(N(C)C)c2c1N=CNOC	37%	/	25µM*	2%	4%	22%
COc1ccc(Nc2c3c(nc4nncn24)CCC3)cc1Cl	74%	/	-1%	/	-35%[59 µM]	7%
COCCNCCCCSc1ccc(Cl)cc1	-35%	5%	8.9µM*	?	/	56µM*
Cc1cc(C)n(-c2nc(C)c(C)c(=O)n2CC(=O)Nc2cccc([N+](=O)[O-])c2)n1	7%	/	?	/	6.3µM*	-11%
O=C(CN1CCN(c2cnn(-c3ccccc3)c(=O)c2Cl)CC1)NC1CCS(=O)(=O)C1 (stereo unspecified)	19%	-5%	-11%	/	45µM*	1%
COc1cc(C(c2c(C)[nH][nH]c2=O)c2c(C)[nH][nH]c2=O)ccc1OC(=O)c1cccc(C)c1	5%	/	?	/	?	?
CCOc1ccc(NC(=O)CN2CCN(CC(=O)Nc3ccc(C(N)=O)cc3)CC2)cc1	32%	/	5%	5%	50µM*	2%
SMILES	HP1b chromo inh	L3MBTL1 block	JMJD2A Tudor inh	Sfp inh	G9a inh	BAZ2B inh
COc1cc(OC)c(OC)cc1CN1CCN(c2ccc(F)cc2)CC1	?	-19%	45µM*	0%	28µM*	50µM*
O=C(Nc1ccc(F)cc1)Nc1ccc([N+](=O)[O-])cn1	12%	/	-5%	-5%	-1%	5%
C[N+]1(CC(=O)NNc2c3ccccc3nc3ccccc23)CCOCC1	/	-5%	/	3%	50µM*	?
NC(=O)C1CCN(c2oc(-c3ccc(F)cc3)nc2S(=O)(=O)c2ccccc2)CC1	21%	0%	-6%	/	-7%[12.7 µM]	-9%
Cc1ccc2c(c1)nnn2C1CCN(S(=O)(=O)c2ccc(C(=O)N(C)C3CCCCC3)cc2)CC1	5%	1%	?	-4%	56µM*	-3%
CCOC(=O)c1cccc(NC(=O)Cn2c(=O)c3cccn3c3ccccc32)c1	55%	/	-18%	/	1%[59 µM]	-17%
CN(C)S(=O)(=O)c1ccc(NC(=O)C2CC(=O)N(Cc3ccccc3)C2)cc1 (stereo unspecified)	19%	/	-1%	-9%	17%	-2%
COc1ccc(C(=O)NC(C)c2nc3ccccc3n2C)cc1OC (stereo unspecified)	29%	1%	-22%	-12%	-17%[59 µM]	2%
Cc1cccc(NC(=O)CSc2cn(CC(=O)N3CCC(C)CC3)c3ccccc23)c1C	33%	/	1%	/	2%[59 µM]	-20%
CC(=O)NC1=NN(C(C)=O)C(c2ccc(C)cc2)S1 (stereo unspecified)	25%	-2%	-10%	9%	8%	-13%
CN(C(=O)C1CCCO1)c1nnc(-c2cnccn2)s1 (stereo unspecified)	45%	3%	-4%	17%	-7%	-3%
CN(C)CCCN(C(=O)c1ccc(S(=O)(=O)N2CCc3ccccc3C2)cc1)c1nc2ccc(F)cc2s1	-31%	/	?	45µM*	40µM*	-31%
c1ccc(-c2nc(-c3ccccc3)c(NC3CCCCC3)o2)cc1	/	/	/	15%	/	/
O=C1CN(Cc2nc3cc(Cl)ccc3c(=O)[nH]2)CCN1	51%	/	2.5µM*	3%	?	-17%
C=CCSC1=C(C#N)C(c2ccccc2C)CC(=O)N1 (stereo unspecified)	26%	/	4%	?	-8%[12.7 µM]	13%
Cc1ccc(NS(=O)(=O)c2ccc(Cl)nc2)c(C)c1	21%	1%	-9%	/	-5%	-1%
CCOC(=O)C1=C(N)Oc2c(c(=O)[nH]c3ccccc23)C1c1ccccc1 (stereo unspecified)	31%	/	-13%	20µM*	-14%[59 µM]	-25%
Cc1cc2cc(C(c3nnnn3C3CCCC3)N(Cc3cccnc3)Cc3ccco3)c(=O)[nH]c2cc1C (stereo unspecified)	14%	/	-29%	56µM*	?	-1%
CS(=O)(=O)c1ccc(Cl)c(NC(=O)C2CC(=O)N(Cc3ccco3)C2)c1 (stereo unspecified)	28%	?	-3%	/	?	-4%
